Out of some 69,000 compounds screened, about 8,600 (12%) showed an effect of 50% or more. The entries come from a sample that favours strong results as a whole.
The compounds below were run on Plasmodium berghei (assay: Screen against P. berghei liver stage (PbLuc), transformed with Luciferase, at 10uM). Settings: tested at 10 uM.
Assay type: functional, HepG2

Row | Compound | INHIBITION [%]
1 | CCN1CC[C@]2(CN(C(=O)[C@H]3CCCO3)C[C@H]2c2ccccc2)C1=O | 52.3
2 | c1cncc(NCCNC2CCSC2)c1 (stereo not drawn) | 29.7
3 | Cc1cc(CN2C[C@@H]3COC[C@@H](C(=O)N4CCCCO4)[C@@H]3C2)no1 | 34.6
4 | COC(=O)[C@H](C)NC(=O)c1cc(-c2cccc(Cl)c2)no1 | 3.16
5 | COc1ccc(-c2n[nH]cc2CN(C)Cc2nnc(C)o2)c(F)c1 | 23.8
6 | CC(C)c1cnc(CN(C)C2CCN(CCn3cc(C#N)cn3)C2)o1 (stereo not drawn) | -6.44
7 | CC1(c2ncc(CN3CCN(c4ccccn4)CC3)cn2)CCCCO1 (stereo not drawn) | -16.85
8 | COCCNC(=O)CNC(=O)c1nc(Cc2c(Cl)cccc2Cl)no1 | 9
9 | Cc1noc(C)c1C(=O)N(C)C(C)c1ccc(S(C)(=O)=O)cc1 (stereo not drawn) | 10.7
10 | Cc1cccnc1CN1CC[C@@](C)(O)[C@H](Oc2ccccc2)C1 | 24.4
11 | CCCNc1ncc(-c2cc(C3CC3)nc(N)c2C#N)cn1 | 34.4
12 | O=C(Cc1ccc(S(=O)(=O)C(F)F)cc1)N1CCC1 | 43.9
13 | Cc1cnn(C2CCCN(C(=O)c3cccc(Cn4ccnc4)c3)C2)c1 (stereo not drawn) | 42.9
14 | COCc1ncc(CN2CC(Oc3c(C)cccc3C)C2)cn1 | 31.2
15 | O=C1CNc2ncnc(N3CCN(Cc4cccc(F)c4)CC3)c2N1 | 55.7
16 | CCOCCNC(=O)c1cccc(S(=O)(=O)NC[C@@H]2C[C@H](F)CN2)c1 | -3.87
17 | CN(C)[C@@H]1CCN(C(=O)NC2CCCC2)[C@H]1Cc1cnn(C)c1 | 21
18 | O=C(NCc1ccc(-n2cncn2)nc1)c1cc(Cl)ccn1 | 45
19 | CCc1nc(C2CCCN2CC(=O)Nc2cc(C)no2)no1 (stereo not drawn) | -14.7
20 | CCCc1cc(C(=O)N[C@@H](CO)[C@@H](O)c2ccccc2)n(C)n1 | 20.3
21 | Cc1cnc(CC2COCCN(C(=O)c3cncs3)C2)cn1 (stereo not drawn) | 21.5
22 | Cc1nc(C)n(CC2CCCN(CCc3ccccn3)C2)n1 (stereo not drawn) | 53.8

Row | Compound | INHIBITION [%]
23 | CC(C)c1ncncc1C(=O)NCCN1CCCCC1C (stereo not drawn) | 36.9
24 | O=C([C@H]1CCCO1)N1CCc2ncnc(NC3CC3)c2CC1 | 48.5
25 | COc1cccc(-c2n[nH]cc2-c2nc(CC3CCN(C)CC3)no2)c1 | 59.7
26 | CCc1nc(CSc2nnc(N)n2C2CC2)no1 | 42.1
27 | CC(O)CCN(C)C(=O)Nc1ccc(Br)cc1 (stereo not drawn) | -12.1
28 | COc1ccc(CN(CCC#N)CCN2CCOCC2)c(OC)c1 | 31.9
29 | Nc1cc(-c2nccnc2N2CCCC2)c2cc[nH]c2n1 | 58.3
30 | CCSCCOC(=O)CCCc1ccc2c(c1)CC(=O)N2 | 54.9
31 | CCc1nc2n(n1)CC(NCC(=O)Nc1oc(C)c(C)c1C#N)CC2 (stereo not drawn) | -13.5
32 | Cc1cnn(C2CN(c3nc(-c4ccncc4)nc4c3CCC4)C2)c1 | 44.3
33 | COCc1noc(Cn2c(C3CC3)nc3ccccc32)n1 | 39.2
34 | O=C(COc1ccc(F)cc1F)N1CCOCC(O)(CN2CCCC2)C1 (stereo not drawn) | 11.8
35 | Cc1cc(N2CCC(NC(C)Cc3ccsc3)CC2)nc(C)n1 (stereo not drawn) | 27.9
36 | Cn1cccc1C(=O)N1CC[C@@H]2[C@@H]1CC(=O)N2CC1CCOCC1 | 51.2
37 | O=C(NC1CC1)c1cc(C(F)(F)F)cc(C(F)(F)F)n1 | -14.3
38 | COC(=O)[C@@H](Nc1nc(C2CCCC2)nc2c1cnn2C)[C@@H](C)O | 10.9
39 | Cc1nc(-c2nnc[nH]2)sc1C(=O)N1CCCC1c1ccsc1 (stereo not drawn) | 72.5
40 | CC1c2ncc(COCC3CC3)n2CCN1C (stereo not drawn) | 21.7
41 | Cc1noc(C(C)N2CCN(Cc3nc(C)c(C)o3)CC2)n1 (stereo not drawn) | -2.143
42 | O=C1NCCN1C1CCN(Cc2nc(-c3ccoc3)no2)CC1 | 17
43 | Cn1cc(C[C@H]2[C@H](O)CCN2C(=O)c2ccsc2)cn1 | 60.2
44 | CC(C)N1[C@H](CN2CCCC2)C[C@@H]2CN(C(=O)c3ccoc3)CC[C@@H]21 | 15.9

Row | Compound | INHIBITION [%]
45 | COc1cccc(CSc2nnc(C)n2CC(N)=O)c1 | -15.1
46 | CCc1cc(CN(C)Cc2nc(-c3ccc(OC)cc3F)oc2C)on1 | 39.9
47 | O=C(N[C@@H]1CN(Cc2ccco2)[C@@H]2CCCO[C@@H]21)c1cscn1 | 8.6
48 | N#Cc1cccc(C(=O)N2CCn3c(Cn4cncn4)cnc3C2)c1 | -17.2
49 | CN1[C@@H]2CC[C@H]1CN(c1cc(Sc3cccs3)nc(N)n1)CC2 | 49.2
50 | COc1c[nH]c(C(=O)N2CCN(c3cccc(Cl)c3)CC2)cc1=O | 38.8
51 | CCN1CC(C(=O)NCCn2cccc2)CC1=O (stereo not drawn) | 43.9
52 | CCc1nc(C2CCCN2Cc2cc(C)nc3ccccc23)no1 (stereo not drawn) | 60.75
53 | CCn1c(CN(C)Cc2csc(C)n2)nc2cc(F)ccc21 | 45.2
54 | Cc1ccc(C(=O)N2CCCCC2CNC(N)=O)cc1F (stereo not drawn) | 44.3
55 | CC(C)(O)CCc1cccc(C(=O)N2CCC3(CCOCC3)CC2)c1 | -147
56 | CN(Cc1cnccn1)S(=O)(=O)c1ccc(C(F)(F)F)nc1 | 75.5
57 | CSc1ncc(C(=O)N(C)C(C)Cc2ccccn2)cn1 (stereo not drawn) | -1.16
58 | NC(=O)CCc1cccc(C2CCNCC2)n1 | 6.26
59 | CCC1CN(C(=O)CN2CCN(c3nccc(OC)n3)CC2)CCO1 (stereo not drawn) | -28.4
60 | O=C(NCc1ccncc1)Nc1cc(C(F)(F)F)c[nH]c1=O | 11.083
61 | O=C(c1ccnnc1)N1C[C@H](Oc2ccccn2)[C@H]2OCCC[C@H]21 | -15.9
62 | C=C(C)COc1ccccc1C(=O)NCCCc1nnn[nH]1 | 31.2
63 | CCn1ncc2c1C(COCC1CC1)N(Cc1nccs1)CC2 (stereo not drawn) | 13.7
64 | CCc1noc(C(C)N2CCC(O)CC2)n1 (stereo not drawn) | 37.9
65 | CCN1CC2(CC1=O)CN(Cc1ccco1)CCN(C(=O)C(C)C)C2 (stereo not drawn) | 57.4
66 | CC(C)Cc1noc(CN2CCN(CCO)CC2)n1 | 48.9

Row | Compound | INHIBITION [%]
67 | Cc1cnn(CC(C)NCC(=O)Nc2ccc(Cl)cn2)c1 (stereo not drawn) | -100
68 | CC(C)n1cc(-n2cc3nc(N4CCOCC4)[nH]cc-3c2=O)cn1 | 5.18
69 | Cc1c(Cn2ccnc2-c2cc(CN(C)C)cs2)cnn1C | 23.5
70 | CC(C)CNC(=O)[C@H]1CCS(=O)(=O)[C@@H]2CN(c3ncccn3)C[C@H]12 | 35.8
71 | CC(Cn1cccn1)NC(=O)N1CCN(Cc2ccsc2)CC1 (stereo not drawn) | 4.71
72 | O=C(c1cccnc1)N1CCC2(CC1)CC(Oc1ccccc1)CO2 (stereo not drawn) | 34.4
73 | Cc1ocnc1C(=O)N1CCC2(CC1)c1nc[nH]c1CCN2CC(C)C | 47.4
74 | CN1CCN(Cc2cn3c(n2)CNCC3)CC1 | 36.4
75 | COCCC(=O)N1CC2(CCN(Cc3cccc(Cl)c3)CC2)C1 | 15.9
76 | CCc1ccc(C2COCCN2C(=O)NCc2cccc(C#N)c2)o1 (stereo not drawn) | -92.8
77 | c1nc(N2CCCC2Cn2cncn2)c2sccc2n1 (stereo not drawn) | 10.65
78 | COc1cc(C(=O)N(Cc2cccs2)C2CC2)cc2c1OCCO2 | 47.4
79 | O=C(c1cccnc1N1CCOC(c2ccc(Cl)cc2)C1)N1CCCC1 (stereo not drawn) | 45.1
80 | CC(=O)Nn1c(C)cc(CN2CCCN(Cc3ccncc3)CC2)c1C | 20.4
81 | CCC(C)(NCC(=O)Nc1ccccc1)c1nc(C)cs1 (stereo not drawn) | 9.3
82 | COCCc1noc(CN(C)C(=O)c2cccc(N3CCCC3=O)c2)n1 | 13.9
83 | CC(C)(CNC(=O)CCCOc1cccc(F)c1)C(N)=O | 30.65
84 | O=C(c1cccc(S(=O)(=O)NC[C@@H]2C[C@H](F)CN2)c1)N1CCCCC1 | 46.1
85 | Cc1ccc(N2CCC3(CCN(C(=O)c4ccsc4)CC3)CC2)nn1 | 9.63
86 | CN(Cc1nc(Cc2ccccc2F)no1)CC1Cc2ccccc2O1 (stereo not drawn) | 52
87 | COc1cc(Cl)c(NC(=O)NCCn2cccc2)cc1OC | -102
88 | COc1ccc(F)c(CN2CCCC(O)(CNCc3ncc[nH]3)C2=O)c1 (stereo not drawn) | 33.2

Row | Compound | INHIBITION [%]
89 | Cn1cc(CN2CCc3nc4ccccc4c(=O)n3CC2)cn1 | -10.2
90 | Cc1c(Cl)cccc1N1CC(c2nnc(N)s2)CC1=O (stereo not drawn) | 35.8
91 | Cc1ccsc1C(O)CNC(=O)Cc1ccc(F)cc1 (stereo not drawn) | 56
92 | CC(C)(C#N)C(=O)Nc1nccn1Cc1ccc(Br)cc1 | 60.1
93 | c1ccc(C[C@H]2CN(Cc3nccs3)CC[C@H]2OCC2CC2)cc1 | 50
94 | Cc1ccccc1NC(=O)c1cncc(C2CCNCC2)n1 | -20.6
95 | NC(=O)N1CCC2(CC1)CN(Cc1cccnc1)C(=O)CO2 | 2.4
96 | O=C1COC2(CCN(Cc3ccoc3)CC2)CN1CCn1cccn1 | 0.804
97 | CC1=Nc2c(c(=O)[nH]n2C(C)C)C(c2ccc3c(c2)n(C)c(=O)n3C)S1 (stereo not drawn) | -39.6
98 | CCCC(NC(=O)NCc1cccc(N(C)C)n1)c1ccccn1 (stereo not drawn) | 58.5
99 | CC(C)OCc1ncn2c1CN(Cc1cccs1)CCC2 | 15.9
100 | Cc1nc(C)c(C)c(N2CCC(NCCOc3ccccc3)CC2)n1 | 77.8
101 | COc1ccccc1C1(CNc2nnc(C)c(C)c2C#N)CCCC1 | 97.1
102 | COc1cc(C)ccc1OCCC(=O)N1CCCC(n2cncn2)C1 (stereo not drawn) | -16
103 | CN(CCO)C[C@@H]1CN(C2CCN(c3ccccc3Cl)CC2)C[C@@H]1CO | 55.2
104 | CC(C)n1nc(CN(C)C)c2c1CN(CC1CC1)CC2 | 20.1
105 | CCn1ncc2c1CCCC2NCc1cccc2c1OCCCO2 (stereo not drawn) | 40
106 | O=C(Cn1ccc2ccc(Cl)cc21)NCc1ccc(C(=O)O)cc1 | -6.42
107 | Cc1cc(S(C)(=O)=O)c(C)c(S(=O)(=O)NCC2CCC2)c1 | 54.4
108 | CN1CCN(Cc2nnc(C3CCN(C4CCCCC4)CC3)n2C)CC1 | -10.9
